Reference: PubChem BioAssay AID1159580 (chemical genetic matrix, 2015)
“And” between values parts separate entries of the source, which are not always exact repeats. Equal values may be shown once. About 2,000 (36%) of roughly 5,500 compounds were called active. Inconclusive results (about 18%) are left out. Rule as the data show it: active = normalized growth mostly below about 0.91 (no sharp cut-off); inconclusive = no clear call, values can overlap the other calls; inactive = mostly above about 0.92. This is one part of the list.

Test: chemical genetic growth profiling, strain panel (AID 1159580);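 also: tested at 20 µM; growth read once vehicle control cultures reached saturation at 30 °C; 1 = growth at the plate median or of vehicle wells; lower values mean less growth of the strain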
Settings: S. cerevisiae deletion strains, growth OD
[1] = locus YBR229C, strain ROT2, stronger effect = lower value
[2] = locus YDL101C, strain DUN1, stronger effect = lower value
[3] = locus YDR150W, strain NUM1, stronger effect = lower value
[4] = locus YEL061C, strain CIN8, stronger effect = lower value
[5] = locus YHR030C, strain SLT2, stronger effect = lower value
[6] = locus YJR043C, strain POL32, stronger effect = lower value
[7] = locus YJR075W, strain HOC1, stronger effect = lower value
[8] = locus YLR039C, strain RIC1, stronger effect = lower value
[9] = locus YLR262C, strain YPT6, stronger effect = lower value
[10] = locus YPL055C, strain LGE1, stronger effect = lower value
[11] = locus YPL241C, strain CIN2, stronger effect = lower value

Measured: normalized growth

O=C(O)CCCc1ccccc1
0.998 (inactive) and 0.811 (active): locus YJL095W, strain BCK1, stronger effect = lower value
active: locus YHR079C, strain IRE1, stronger effect = lower value 0.801 | locus YIL125W, strain kgd1, stronger effect = lower value 0.892 | locus YJR066W, strain TOR1, stronger effect = lower value 0.795 | locus YKL068W, stronger effect = lower value 0.917 | locus YKL085W, strain MDH1 (second series), stronger effect = lower value 0.93 | locus YKL085W, strain MDH1, stronger effect = lower value 0.93 | locus YLR113W, strain HOG1, stronger effect = lower value 0.687 | locus YNL183C, strain NPR1, stronger effect = lower value 0.772 | locus YOR231W, strain MKK1, stronger effect = lower value 0.778 | locus YPL256C, strain CLN2, stronger effect = lower value 0.72 | locus YPR141C, strain kar3, stronger effect = lower value 0.896
1 (inactive) and 0.818 (active): [5]
inactive: locus YAL021C, strain ccr4, stronger effect = lower value 0.962 | locus YAL026C, strain drs2, stronger effect = lower value 0.989 | locus YAL030W, strain snc1, stronger effect = lower value 0.988 | locus YBL061C, strain skt5, stronger effect = lower value 0.991 | locus YBR009C, strain hhf1, stronger effect = lower value 0.988 | locus YBR021W, strain FUR4, stronger effect = lower value 0.955 | locus YBR023C, strain chs3, stronger effect = lower value 0.994 | locus YBR171W, strain sec66, stronger effect = lower value 0.975 | [1] 0.999 | locus YBR231C, strain swc5, stronger effect = lower value 1 | locus YBR279W, strain paf1, stronger effect = lower value 0.974 | locus YCL011C, strain gbp2, stronger effect = lower value 0.98 | locus YCL016C, strain dcc1, stronger effect = lower value 0.985 | locus YCL029C, strain bik1, stronger effect = lower value 0.982 | locus YCL069W, strain vba3, stronger effect = lower value 0.981 | locus YCR088W, strain abp1, stronger effect = lower value 0.973 | locus YDL005C, strain med2, stronger effect = lower value 0.979 | locus YDL035C, strain GPR1, stronger effect = lower value 1.01 | locus YDL040C, strain nat1, stronger effect = lower value 0.989 | locus YDL074C, strain BRE1, stronger effect = lower value 1 | [2] 1 | locus YDL185W, strain tfp1, stronger effect = lower value 0.948 | locus YDL192W, strain arf1, stronger effect = lower value 0.996 | locus YDR001C, strain nth1, stronger effect = lower value 0.977 | locus YDR069C, strain doa4, stronger effect = lower value 1 | locus YDR101C, strain arx1, stronger effect = lower value 0.941 | locus YDR137W, strain rgp1, stronger effect = lower value 1 | [3] 0.998 | locus YDR159W, strain sac3, stronger effect = lower value 0.981 | locus YDR162C, strain NBP2, stronger effect = lower value 1 | locus YDR195W, strain ref2 1.04 | locus YDR297W, strain sur2, stronger effect = lower value 0.991 | locus YDR318W, strain mcm21, stronger effect = lower value 0.986 | locus YDR334W, strain swr1, stronger effect = lower value 0.978 | locus YDR335W, strain msn5, stronger effect = lower value 0.988 | locus YDR388W, stronger effect = lower value 0.999 | locus YDR392W, strain spt3, stronger effect = lower value 0.963 | locus YDR502C, strain sam2, stronger effect = lower value 0.981 | locus YEL003W, strain gim4, stronger effect = lower value 0.986 | locus YEL037C, strain rad23, stronger effect = lower value 0.989 | locus YEL061C, strain CIN8 (second series), stronger effect = lower value 0.983 | [4] 0.999 | locus YER015W, strain faa2, stronger effect = lower value 1 | locus YER016W, strain bim1, stronger effect = lower value 0.989 | locus YER110C, stronger effect = lower value 1 | locus YER111C, strain swi4, stronger effect = lower value 0.992 | locus YER155C, strain BEM2 (second series), stronger effect = lower value 1.01 | locus YER155C, strain BEM2, stronger effect = lower value 0.975 | locus YER167W, strain BCK2, stronger effect = lower value 1 | locus YFR010W, strain ubp6, stronger effect = lower value 0.997 | locus YGL078C, strain dbp3, stronger effect = lower value 0.933 | locus YGL086W, strain mad1, stronger effect = lower value 0.97 | locus YGL167C, strain pmr1, stronger effect = lower value 0.995 | locus YGL173C, strain kem1, stronger effect = lower value 0.997 | locus YGL227W, strain vid30, stronger effect = lower value 0.977 | locus YGL240W, strain doc1, stronger effect = lower value 1 | locus YGL248W, strain PDE1, stronger effect = lower value 0.997 | locus YGL253W, strain hxk2, stronger effect = lower value 0.974 | locus YGR135W, strain pre9, stronger effect = lower value 1.04 | locus YGR229C, strain SMI1, stronger effect = lower value 1.01 | locus YGR252W, strain gcn5, stronger effect = lower value 0.939 | locus YHR013C, strain ard1, stronger effect = lower value 1.01 | locus YHR027C, strain rpn1, stronger effect = lower value 1.01 | locus YHR079C, strain IRE1 (second series), stronger effect = lower value 0.975 | locus YHR094C, strain hxt1, stronger effect = lower value 0.995 | locus YHR129C, strain ARP1, stronger effect = lower value 0.993 | locus YHR142W, strain chs7, stronger effect = lower value 0.988 | locus YHR200W, strain rpn10, stronger effect = lower value 0.996 | locus YIL066C, strain RNR3, stronger effect = lower value 0.999 | locus YIL073C, strain SPO22, stronger effect = lower value 1.06 | locus YIR030C, strain dcg1, stronger effect = lower value 0.988 | locus YJL092W, strain hpr5, stronger effect = lower value 0.985 | locus YJL095W, strain BCK1 (second series), stronger effect = lower value 0.989 | locus YJL115W, strain asf1, stronger effect = lower value 0.986 | locus YJL129C, strain trk1, stronger effect = lower value 0.983 | locus YJL134W, strain LCB3, stronger effect = lower value 1.01 | locus YJL154C, strain vps35, stronger effect = lower value 0.976 | locus YJL164C, strain tpk1, stronger effect = lower value 0.987 | locus YJL166W, strain qcr8, stronger effect = lower value 0.992 | locus YJL168C, strain set2, stronger effect = lower value 0.998 | locus YJL187C, strain SWE1 (second series), stronger effect = lower value 0.99 | locus YJL187C, strain SWE1, stronger effect = lower value 0.99 | [6] 0.98 | [7] 1.01 | locus YKL009W, strain mrt4, stronger effect = lower value 1 | locus YKL160W, strain elf1, stronger effect = lower value 0.969 | locus YKR001C, strain vps1, stronger effect = lower value 0.951 | locus YKR026C, strain gcn3, stronger effect = lower value 0.98 | locus YKR091W, strain srl3, stronger effect = lower value 0.98 | locus YLL001W, strain dnm1, stronger effect = lower value 0.995 | locus YLL026W, stronger effect = lower value 0.985 | locus YLL041C, strain sdh2, stronger effect = lower value 0.989 | locus YLR027C, strain aat2, stronger effect = lower value 0.984 | [8] 1.01 | locus YLR058C, strain SHM2, stronger effect = lower value 1 | locus YLR102C, strain apc9, stronger effect = lower value 0.994 | locus YLR221C, strain rsa3, stronger effect = lower value 0.955 | locus YLR258W, strain gsy2, stronger effect = lower value 0.98 | locus YLR262C, strain YPT6 (second series), stronger effect = lower value 0.968 | [9] 1.01 | locus YLR268W, strain sec22, stronger effect = lower value 0.985 | locus YLR320W, strain mms22, stronger effect = lower value 0.992 | locus YLR330W, strain CHS5, stronger effect = lower value 0.998 | locus YLR342W, strain FKS1 (second series), stronger effect = lower value 1.05 | locus YLR342W, strain FKS1, stronger effect = lower value 1.01 | locus YLR357W, strain rsc2, stronger effect = lower value 1 | locus YLR370C, strain arc18, stronger effect = lower value 0.977 | locus YLR371W, strain rom2, stronger effect = lower value 0.99 | locus YLR384C, strain iki3, stronger effect = lower value 0.989 | locus YLR418C, strain cdc73, stronger effect = lower value 1.02 | locus YML016C, strain PPZ1, stronger effect = lower value 1.01 | locus YML032C, strain rad52, stronger effect = lower value 0.982 | locus YML120C, strain ndi1, stronger effect = lower value 1 | locus YML124C, strain tub3, stronger effect = lower value 0.986 | locus YMR058W, strain fet3, stronger effect = lower value 0.989 | locus YMR078C, strain ctf18, stronger effect = lower value 0.992 | locus YMR125W, strain sto1, stronger effect = lower value 0.999 | locus YMR129W, stronger effect = lower value 0.978 | locus YMR205C, strain PFK2, stronger effect = lower value 0.972 | locus YMR223W, strain ubp8, stronger effect = lower value 1.02 | locus YMR231W, strain pep5, stronger effect = lower value 0.985 | locus YMR307W, strain GAS1, stronger effect = lower value 1.1 | locus YNL067W, strain RPL9B, stronger effect = lower value 0.981 | locus YNL071W, strain lat1, stronger effect = lower value 0.992 | locus YNL209W, strain ssb2, stronger effect = lower value 1.01 | locus YNL233W, strain BNI4, stronger effect = lower value 1 | locus YNL248C, strain rpa49, stronger effect = lower value 0.907 | locus YNL250W, strain rad50, stronger effect = lower value 0.925 | locus YNL271C, strain bni1, stronger effect = lower value 0.943 | locus YNL298W, strain CLA4, stronger effect = lower value 0.955 | locus YNL307C, strain MCK1, stronger effect = lower value 0.992 | locus YNL322C, strain KRE1 (second series), stronger effect = lower value 0.954 | locus YNR049C, strain mso1, stronger effect = lower value 0.975 | locus YNR052C, strain pop2, stronger effect = lower value 0.986 | locus YOL012C, strain htz1 1.62 | locus YOL147C, strain pex11, stronger effect = lower value 0.987 | locus YOR001W, strain rrp6, stronger effect = lower value 0.962 | locus YOR061W, strain CKA2, stronger effect = lower value 1 | locus YOR069W, strain VPS5, stronger effect = lower value 1 | locus YOR070C, strain gyp1, stronger effect = lower value 0.988 | locus YOR080W, strain dia2, stronger effect = lower value 0.994 | locus YOR083W, strain WHI5, stronger effect = lower value 0.975 | locus YOR106W, strain vam3, stronger effect = lower value 0.988 | locus YOR136W, strain idh2, stronger effect = lower value 0.976 | locus YOR144C, strain elg1, stronger effect = lower value 0.996 | locus YOR184W, strain ser1, stronger effect = lower value 0.988 | locus YOR265W, strain rbl2, stronger effect = lower value 0.989 | locus YOR270C, strain vph1, stronger effect = lower value 0.991 | locus YOR290C, strain snf2, stronger effect = lower value 0.962 | locus YOR316C, strain cot1, stronger effect = lower value 0.998 | locus YPL051W, strain arl3, stronger effect = lower value 0.988 | [10] 0.963 | locus YPL078C, strain atp4, stronger effect = lower value 0.985 | locus YPL106C, strain sse1, stronger effect = lower value 0.969 | locus YPL240C, strain hsp82, stronger effect = lower value 0.988 | [11] 1.01 | locus YPR119W, strain clb2, stronger effect = lower value 0.995 | locus YPR163C, strain tif3, stronger effect = lower value 0.983 | locus YPR167C, strain met16, stronger effect = lower value 0.99 | strain wtn01, stronger effect = lower value 0.995

O=C(O)CSCc1ccccc1
inactive: locus YAL013W, strain DEP1, stronger effect = lower value 1.01 | [1] 1 | locus YCL061C, strain MRC1, stronger effect = lower value 0.991 | [2] 1.02 | locus YDL134C, strain PPH21, stronger effect = lower value 0.986 | [3] 0.98 | [4] 1.01 | locus YGR078C, strain PAC10, stronger effect = lower value 0.976 | [5] 1.07 | locus YHR087W, strain rtc3, stronger effect = lower value 0.99 | [6] 1.03 | [7] 0.971 | [8] 1.07 | locus YLR058C, strain SHM2 (second series), stronger effect = lower value 0.993 | locus YLR085C, strain ARP6, stronger effect = lower value 1.03 | [9] 1.04 | locus YML094W, strain GIM5, stronger effect = lower value 1.03 | locus YMR219W, strain ESC1, stronger effect = lower value 0.997 | locus YMR263W, strain SAP30, stronger effect = lower value 1 | locus YNL128W, strain TEP1, stronger effect = lower value 0.986 | locus YNL153C, strain GIM3, stronger effect = lower value 0.997 | locus YNL298W, strain CLA4 (second series), stronger effect = lower value 1.05 | locus YNL322C, strain KRE1, stronger effect = lower value 0.991 | locus YNR030W, strain Alg12, stronger effect = lower value 1.02 | [10] 0.958 | [11] 1 | locus YPR135W, strain CTF4, stronger effect = lower value 0.976
